# Sfp inh = qHTS Assay for Inhibitors of Bacillus subtilis Sfp phosphopantetheinyl transferase (PPTase); 4'-phosphopantetheinyl transferase ffp (Bacillus subtilis), Q9F4F7; Potency, µM, without a hit: largest response in the series, negative = inhibition, most hits filed as inhibitors; Biochemical Sfp PPTase activity, qHTS; 310,000 compounds, 3.5% hits;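 also: the enzyme is Sfp with the accession as filed and its product quenches rhodamine fluorescence; potency is read from the fitted curve at half-maximal effect; 0% = enzyme reaction without inhibitor and -100% = no enzyme wells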
#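 Reaction rates are the 30-min fluorescence difference (ex 525, em 598 nm) in wells containing 15 nM Sfp, 5 uM rhodamine-CoA and 12.5 uM BHQ-2-YbbR at pH 7.6 with 10 mM MgCl2.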
# Mm-Cpn inhibitor = Inhibitors of TCP-1 ring complex (TRiC) of Methanococcus maripaludis (MmCpn): qHTS. purified Mm-Cpn ATPase, ADP Transcreener TR-FRET. Chaperonin Mm-Cpn (Methanococcus maripaludis). AID 504842, 2011. Potency, µM (highest dose often 76.9 µM), inactives show top-dose activity, negative = inhibition, most hits filed as inhibitors. 330,000 compounds, 0.031% hits; also: potency is read from the fitted curve at half-maximal effect; nearly all actives have a fitted effect of over 80% in size
#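 Quantitative HTS used 25 nM Mm-CPN and 10 uM ATP in magnesium/KCl Tris buffer, pH 7.4, with 1 mM DTT. Hydrolysis ran 30 min at 37°C; ADP was read by HTRF.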
# PLK1 PBD inh = qHTS for Inhibitors of PLK1-PDB (polo-like kinase 1 - polo-box domain): Primary Screen. Serine/threonine-protein kinase PLK1 (Homo sapiens), P53350. AID 720504, 2013. Potency, µM, for the others: max response, negative = inhibition, usual class: inhibitors. Plk1 PBD binding of FITC phosphopeptide, fluorescence polarization. 360,000 compounds, 2.8% hits; also: potency is read from the fitted curve at half-maximal effect; series mostly up to about 57 µM; nearly all actives have a fitted effect of over 65% in size
# Target sequence (P53350 whole entry, looked up, the tested form may be a part): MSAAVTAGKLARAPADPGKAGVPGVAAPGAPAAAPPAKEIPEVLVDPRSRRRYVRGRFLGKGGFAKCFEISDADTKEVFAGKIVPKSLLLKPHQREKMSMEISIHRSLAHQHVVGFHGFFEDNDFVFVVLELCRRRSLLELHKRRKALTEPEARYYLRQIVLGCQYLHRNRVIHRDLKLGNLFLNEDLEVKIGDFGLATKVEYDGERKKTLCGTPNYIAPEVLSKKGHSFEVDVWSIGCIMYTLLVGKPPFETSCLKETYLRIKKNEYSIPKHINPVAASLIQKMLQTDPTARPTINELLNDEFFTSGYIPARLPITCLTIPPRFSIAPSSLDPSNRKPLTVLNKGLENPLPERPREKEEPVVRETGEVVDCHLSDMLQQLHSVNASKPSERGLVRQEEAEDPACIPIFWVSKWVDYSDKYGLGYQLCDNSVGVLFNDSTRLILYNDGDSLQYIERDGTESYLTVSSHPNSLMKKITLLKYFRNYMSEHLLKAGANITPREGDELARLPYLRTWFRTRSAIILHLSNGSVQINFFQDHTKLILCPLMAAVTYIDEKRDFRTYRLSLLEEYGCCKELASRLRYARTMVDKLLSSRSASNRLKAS
# CCT modulator = High-Throughput Screening for Modulators of Cytosolic Chaperonin Activity. AID 651819, 2012. 360,000 compounds, 0.3% hits. activity change, % (no concentration beside the values), hits read low. purified chaperonin ATPase assay, HTRF ADP detection, 30 min; in the data active = activity change below about -30%
#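 Nucleotide hydrolysis assay: TRiC at 20–40 nM final (set by batch activity) with 10 uM ATP, 30 min at 37 °C, in presence of 76 uM compound. Detection by competitive ADP HTRF, 30 min ambient.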
# G9a block = qHTS Assay for Inhibitors of Histone Lysine Methyltransferase G9a | Histone-lysine N-methyltransferase EHMT2 (Homo sapiens), Q96KQ7 | 350,000 compounds, 8.8% hits | G9a H3K9 monomethylation, AlphaScreen, 2 h | Potency, µM (highest dose often 102 µM), inactives show at the top dose activity, negative = inhibition, usual class: inhibitors | AID 504332, 2011; also: potency is read from the fitted curve at half-maximal effect; nearly all actives have a fitted effect of over 75% in size
#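 AlphaScreen read-out: biotin-H3K9 peptide (500 nM) methylation by 20 nM enzyme with 20 uM SAM, 2 h at room temperature after 15 min compound preincubation; anti-monomethyl H3K9 antibody plus donor/acceptor beads, 10 min dark.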
# VDR inhibitor = Inhibitors of the vitamin D receptor (VDR): qHTS; Vitamin D3 receptor (Homo sapiens), P11473; VDR-SRC2-3 peptide fluorescence polarization, 2 h; Potency, µM, without a hit: max response, negative = inhibition, actives largely listed as inhibitors; 400,000 compounds, 0.93% hits; AID 504847, 2011; also: potency is read from the fitted curve at half-maximal effect
#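 Inhibition of the VDR/SRC2-3 peptide interaction is quantified by fluorescence polarization. Compounds (23 nl, pintool) incubate with the reagents for 2 hours at ambient room temperature.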
# Active calls of the source: *; u = inconclusive; x = no result shown; ! = not confirmed by another sample; [ ] = remark or other dose. In the library only some 10% were active in any assay of this set; here they are far more common. Unless noted, calls follow the shape of the dose curve; as a rule, active = well fitted curve in the direction sought with a large enough effect; inconclusive = small, poorly fitted or top-dose-only effect, or another doubt; inactive = no such curve, though single readings can be large; an effect the other way counts as inactive or inconclusive. Unless noted, % is scaled to controls: 0 for no effect and ±100 for the full control effect.
SMILES,Sfp inh,Mm-Cpn inhibitor,PLK1 PBD inh,CCT modulator,G9a block,VDR inhibitor
O=C(CCNS(=O)(=O)c1ccc2c(c1)CCCC(=O)N2)Nc1cccc(Cl)c1,x,x,x,x,-2%[59 µM],5%
Cc1ccc(N=c2c([N+](=O)[O-])nn(-c3ccc(Cl)cc3)n2O)cc1C,u,-3%,-3%,2,10µM*,0%
COCCc1nn2c(=O)cc(COC(=O)c3ccc4c(c3)OCO4)nc2s1,x,x,x,x,12%[59 µM],-3%
O=C(CSC(=S)N1CCOCC1)Nc1nccs1,0%,2%,-1%,2,0%,28%
CCOc1ccc(C2C(C(=O)Nc3ccccc3)=C(C)N=c3s/c(=C/c4cccc(OCC(=O)O)c4)c(=O)n32)cc1 (stereo not drawn),79µM*,-1%,u,0,50µM*,-24%
Cc1cccc(NC(=O)CCS(=O)(=O)c2ccc3c(c2)NC(=O)CS3)n1,11%,3%,30µM*,-1,59%,u
N=c1ncn(Cc2ccccc2)c2nc(SCCOc3ccccc3)[nH]c12,21%,-2%,0%,0,79µM*,-12%
CN(C)S(=O)(=O)c1ccc(-c2csc(N/N=C/c3ccco3)n2)cc1,-2%,0%,-12%,-3,28µM*,-10%
NS(=O)(=O)c1ccc(CNC(=O)/C=C/c2ccc(Cl)c(Cl)c2)cc1,5%,0%,-7%,-2,1%[59 µM],-26%
Cc1ccccc1C(=O)NCc1ccc2c(c1)CCN2C(=O)c1ccc(F)cc1,x,x,x,x,6%[59 µM],14%
COc1cc(/C=N/Nc2ncc(C(F)(F)F)cc2Cl)cc(OC)c1O,89µM*,3%,-9%,-1,2%[2.33 µM],14%
O=C(c1cccn(Cc2ccc(C(F)(F)F)cc2)c1=O)N1CCOCC1,6%,-1%,27µM*,-7,22%,-3%
CCCCn1c(N)c(N(CC)C(=O)c2ccc(C)cc2)c(=O)[nH]c1=O,-1%,1%,-9%,-3,9%,-7%
O=C(Nc1ccc2oc(-c3ccncc3)nc2c1)c1ccco1,5%,-5%,-15%,1,40µM*,-5%
O=C(Nc1nncs1)c1cccc(S(=O)(=O)N2CCc3ccccc32)c1,12%,-3%,3.4µM*,0,-38%,u
CC1CN(C(=O)N2CCC(C(=O)NCCCc3ccccc3)CC2)c2cc(Cl)ccc2O1 (stereo not drawn),x,x,x,x,u,4%
CCCOC(=S)NC(=O)c1sc2ccccc2c1Cl,28µM*,u,u,-3,46%[0.501 µM],-15%
COc1ccc(C(=O)/C=C/c2ccc(N3CCCCC3)c([N+](=O)[O-])c2)cc1,15%,2%,-3%,0,10µM*,u
COC(=O)CCCC1=CC2=CC(=O)C(C)(OC(=O)c3cccs3)C(=O)C2=CN1C(CO)CO (stereo not drawn),16%,x,x,x,x,x
FC(F)C(F)(F)Oc1cccc(-c2n[nH]c(=S)n2Cc2ccccc2)c1,x,-4%,-16%,-2,3%[0.501 µM],-5%
Cn1c(CNS(=O)(=O)c2ccc(Br)cc2)n[nH]c1=S,1%,2%,-7%,-3,22µM*,7%
CCCOc1ccc(/C(O)=C2/C(=O)C(=O)N(CCCn3ccnc3)C2c2ccco2)cc1 (stereo not drawn),10%,1%,-8%,0,x,-13%
CC(=O)c1cc2c(cc1NC(=O)CCn1cccc1)OCO2,50µM*,-20%,-1%,-6,u,10%

# Screening results as filed in PubChem BioAssay.
